Reference: PubChem BioAssay (NCATS)
Results filed as inconclusive are left out. Activity calls are given as the source filed them. Unless noted, calls follow the shape of the dose curve; as a rule, active = well fitted curve in the direction sought with a large enough effect; inconclusive = small, poorly fitted or top-dose-only effect, or another doubt; inactive = no such curve, though single readings can be large; an effect the other way counts as inactive or inconclusive.

Tests used:
[1] = biological target: Lysosomal acid glucosylceramidase (Homo sapiens) (UniProt P04062); assay: Glucocerebrosidase-p2 (AID 348; in the data active = potency below about 10 µM; also: potency is read from the fitted curve at half-maximal effect); conditions: purified GBA, blue fluorogenic substrate, 40 min
Outline: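 Compounds titrated from 0.6 nM upwards against 0.2 nM enzyme in pH 5.9 citric acid/KH2PO4, taurocholate, tween-20; blue fluorogenic substrate 80 uM, 40 min room temperature, stopped and read Ex 365/Em 440 for AC50.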

[2] = AP1 Signaling Pathway (AID 357; active = well fitted curve in either direction with a large enough effect, not every such curve was filed as active;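 also: ME-180 reporter cells stimulated with EGF at its EC50 level; % is scaled to controls: 0 for no effect and ±100 for the full control effect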)
Outline: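 AP-1-bla ME-180 cells, Opti-MEM + 0.5% dialyzed FBS, plated overnight 37 °C. Cpd titration + EC50 EGF, 5 h 37 °C. CCF4 2.5 h RT; ex 405, em 460/530 ratio → %activity, AC50.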

[3] = biological target: Cytochrome P450 1A2 (Homo sapiens) (UniProt P05177); assay: p450-cyp1a2 (AID 410; calls by dose curve;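 also: -100% = full effect of reference inhibitor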)
Outline: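 Luminescent readout of luciferin formed from Luciferin-ME by human CYP1A2; data normalized against complete inhibition by 57 uM furafylline. Enzyme 20nM, substrate 100uM at Km, 100mM KPO4 buffer, 60 min reaction at room temperature.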

[4] = NFAT Signaling Pathway (AID 444; active = well fitted curve in either direction with a large enough effect, not every such curve was filed as active;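 also: carbachol stimulus at about its EC50 of 1 µM final; % is scaled to controls: 0 for no effect and ±100 for the full control effect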); conditions: Jurkat NFAT-bla M1, carbachol, beta-lactamase ratio, 5 h; at 17.2 µM (top of the series) unless noted
Outline: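 Jurkat cells with NFAT-driven β-lactamase reporter and co-expressed M1 receptor, stimulated with carbachol (final 1 uM, ~EC50), compound titration, 5 h at 37 °C. CCF4 loaded 1 h at RT; 460/530 nm ratio gave %activity and AC50.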

[5] = Stat Signaling Pathway (AID 446; active = well fitted curve in either direction with a large enough effect, not every such curve was filed as active;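 also: ME-180 cervical cancer cells given 40 pM IL-6 alongside compound; SIE-controlled beta-lactamase reporter measured as 460/530 nm FRET emission ratio; % is scaled to controls: 0 for no effect and ±100 for the full control effect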)
Outline: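 ME-180 cells carrying a SIE-driven beta-lactamase reporter are stimulated with 40 pM IL-6 for 5 h at 37C in the presence of compound. The 460/530 nm FRET substrate ratio is read after 2.5 h at RT. Data are normalised to 300 pM IL-6 and to 125 nM JAK inhibitor controls.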

[6] = biological target: Glucocorticoid receptor (Homo sapiens) (UniProt P04150); assay: GR-GFP Redistribution (AID 450;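 active = compounds whose dose series gives a full or clear partial fitted curve of increased nuclear translocation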; also: potency is read from the fitted curve at half-maximal effect); conditions: U2OS GR-GFP nuclear translocation, laser cytometry, 2 h
[7] = biological target: Glucocorticoid receptor (Homo sapiens) (UniProt P04150); assay: GR-EFC Redistribution (AID 451; calls by dose curve; also: potency is read from the fitted curve at half-maximal effect); conditions: CHO-K1 GR-EFC translocation, beta-gal luminescence, 2 h
Outline: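 CHO-K1 cells expressing nuclear EA and GR-ED fragments of b-gal; compounds titrated up to 46 uM final, 2 h at 37 C. GR nuclear translocation read as complemented b-gal luminescence after 1 h RT detection.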

[8] = biological target: Mitogen-activated protein kinase 10 (Mus musculus) (UniProt Q61831); assay: JNK3 AlphaScreen Assay (AID 530; active = well fitted curve in either direction with a large enough effect, not every such curve was filed as active;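 also: kinase came from lysate of stimulated human HepG2 cells; signal reports phosphorylation of biotinylated GST-cJun 1-79 at Ser73 with 10 µM ATP; % is scaled to controls: 0 for no effect and ±100 for the full control effect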)
Outline: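 Pre-activated (IL-1β/TNFα) JNK3 in HepG2 lysates phosphorylates biotin-GST-cJun(1-79), 10 uM ATP; anti-phospho-cJun(Ser73) AlphaScreen read at room temperature, pH 7.6 Tris buffer. Compounds pre-incubated 15 min as titrations.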

[9] = biological target: 3',5'-cyclic-AMP phosphodiesterase 4B (Homo sapiens) (UniProt Q07343); assay: qHTS Assay for Inhibitors of PDE-IV (AID 607; active = well fitted activation curve with a large enough effect in the main read-out, with a control signal flat, not every such curve was filed as active; also: % of control where 0% means no effect)
Outline: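 HEK293 ACTOne cells with CNG channel (1000/well), endogenous PDE4; membrane potential dye, compounds up to 22.9 uM final. Fluorescence Ex 535/Em 590; RO 20-1724 (100 uM final) as reference.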

[10] = biological target: ATP-dependent 6-phosphofructokinase (Trypanosoma brucei brucei) (UniProt O15648); assay: qHTS Assay to Find Inhibitors of T. brucei phosphofructokinase: hit validation (AID 492961)
Outline: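 Compounds titrated; %activity normalized to 0x and 1x enzyme controls, curve-fitted. Readout: ADP-Glo luminescence after 45 min room-temperature reaction of 1.25 nM PFK, 0.1 mM ATP, 0.5 mM F6P, pH 8.0.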

[11] = biological target: Ubiquitin carboxyl-terminal hydrolase 1 (Homo sapiens) (UniProt O94782); assay: Inhibitors of USP1/UAF1: Pilot qHTS (AID 504865);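 also: rhodamine fluorescence freed from ubiquitin-rhodamine substrate followed over time; top concentration of the series differs between compounds; % is scaled to controls: 0 for no effect and ±100 for the full control effect; nearly all actives have a fitted effect of over 35% in size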
Outline: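 USP1/UAF1 complex (1nM) preincubated with compound 15 min at room temperature, then Ub-Rho substrate (150nM final) added. Fluorescence read kinetically at 480/540 nm, 6 reads every 60 seconds. Buffer: 50mM HEPES pH 7.8, 0.5mM EDTA, 0.1 mg/ml BSA, 1mM TCEP, 0.01% Tween-20.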

[12] = biological target: Luciferin 4-monooxygenase (Photinus pyralis) (UniProt P08659); assay: Biochemical firefly luciferase enzyme assay for NPC (AID 624030);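 also: purified P. pyralis luciferase at 10 nM with luciferin and ATP substrate; 0% = DMSO and -100% = full luciferase inhibition by PTC124 control; nearly all actives have a fitted effect of over 70% in size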
Outline: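 Purified P. pyralis luciferase at 10 nM in 50 mM Tris Acetate (final), luminescence read within 5 minutes of enzyme addition to compounds. Activity normalised to PTC124 versus DMSO; concentration-response curves classed by r2, magnitude and activity.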

[13] = S16 Schwann cell viability assay (CellTiter-Glo assay) (AID 624031);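 also: native untransfected S16 rat Schwann cells; cellular ATP luminescence as a viability measure; plate controls were DMSO-treated cells for no effect and cell-free wells for full effect; nearly all actives have a fitted effect of over 70% in size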
Outline: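 Cells were seeded at 500-750 per well in phenol red-free DMEM with 10% FBS and left overnight. Compounds or DMSO were pinned in, incubation ran 24 h at 37 °C/5% CO2, then CellTiter-Glo reagent was added and luminescence measured.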

[14] = S16 Schwann cell PMP22 intronic element firefly luciferase assay (AID 624032);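 also: plate controls were DMSO for no effect and PTC124 positive control mean for full effect; nearly all actives have a fitted effect of over 30% in size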
Outline: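 Rat S16 Schwann cells stably carrying firefly luciferase driven by a PMP22 intronic element, in 10% FBS, treated 24 h at 37 C. ONE-Glo luminescence normalized to PTC124 control and DMSO (0%); curves classed by r2, magnitude and activity.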

[15] = biological target: Cytochrome P450 2D6 (Homo sapiens) (UniProt P10635); assay: Cytochrome P450 family 2 subfamily D member 6 (CYP2D6) small molecule antagonists: luciferase biochemical (cell-free) qHTS assay (AID 1645840; active = well fitted curve in the direction sought with a large enough effect in the repeat runs; an effect the other way counts as inactive or inconclusive; also: % is scaled to controls: 0 for no effect and ±100 for the full control effect; nearly all actives have a fitted effect of over 55% in size)
Outline: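 P450-Glo luminescent screen: recombinant CYP2D6 enzyme–proluciferin substrate mix preincubated with compound 10 min at room temperature, then NADPH regeneration added for 1 h at room temperature. Detection reagent added for 20 min; luciferin light read as relative luminescence units.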

[16] = biological target: Cytochrome P450 2C9 (Homo sapiens) (UniProt P11712); assay: Cytochrome P450 family 2 subfamily C member 9 (CYP2C9) small molecule antagonists: luciferase biochemical (cell-free) qHTS assay (AID 1645842; active = well fitted curve in the direction sought with a large enough effect in the repeat runs; an effect the other way counts as inactive or inconclusive; also: % is scaled to controls: 0 for no effect and ±100 for the full control effect; nearly all actives have a fitted effect of over 55% in size)
Outline: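 Luminescence, after 20 min with luciferin detection reagent, reflected CYP2C9 turnover during a 1 h NADPH-driven reaction at 37C. Enzyme-substrate mix contained 0.4% bovine serum albumin and was preincubated with compound 10 min at room temperature.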

[17] = biological target: Glutathione peroxidase 1 (Homo sapiens) (UniProt P07203); assay: Primary qHTS Assay for Inhibitors of Recombinant Selenoprotein Glutathione Peroxidase 1 (GPX1) (AID 1845191); also: % is scaled to controls: 0 for no effect and ±100 for the full control effect; nearly all actives have a fitted effect of over 65% in size
Outline: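 GR-coupled assay: compounds preincubated 30 min at room temperature with GPX1, then reaction started with CHP; final 10 nM GPX1, 1 mM GSH, 0.5 mM CHP, 0.5 mM NADPH, 100 nM GR, 0.01% BSA, pH 7.5 Tris buffer. NADPH fluorescence (340/450 nm) read at 0 and 15 min.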

[18] = biological target: Phospholipid hydroperoxide glutathione peroxidase GPX4 (Homo sapiens) (UniProt P36969); assay: Primary qHTS Assay for Inhibitors of Recombinant Selenoprotein Glutathione Peroxidase 4 (GPX4) (AID 1845192); also: nearly all actives have a fitted effect of over 65% in size
Outline: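 GR-coupled assay: recombinant GPX4 preincubated 30 min with compound at room temperature; final 200 nM GPX4, 1 mM GSH, 0.5 mM cumene hydroperoxide, 0.5 mM NADPH, 100 nM GR, 0.01% BSA, pH 7.5 Tris. NADPH fluorescence (340/450 nm) read at 0 and 15 min.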

[19] = qHTS profiling for inhibitors of Plasmodium falciparum proliferation (AID 504749);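 also: 0% = DMSO vehicle and full inhibition = artemisinin control; nearly all actives have a fitted effect of over 60% in size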; conditions: P. falciparum in erythrocytes, SYBR Green DNA, 72 h, at 28.7 µM (top of the series)
Outline: (§1)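 P. falciparum-infected erythrocytes (0.3% parasitemia, 2.5% hematocrit) incubated with compound 72 h at 37 C, 5% CO2. Parasite DNA detected by SYBR Green after lysis, overnight at room temperature; normalised to 0.29 uM artemisinin and DMSO.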

[20] = tested on: 3D7; assay: as above; conditions: P. falciparum in erythrocytes, SYBR Green DNA, 72 h; series mostly up to 12.8 µM
Outline: as §1

[21] = tested on: 7G8; assay: as above; conditions: P. falciparum in erythrocytes, SYBR Green DNA, 72 h; series mostly up to 12.8 µM
Outline: as §1

[22] = tested on: AA1029; assay: as above; conditions: P. falciparum in erythrocytes, SYBR Green DNA, 72 h; series mostly up to 12.8 µM
Outline: as §1

[23] = tested on: AS120; assay: as above; conditions: P. falciparum in erythrocytes, SYBR Green DNA, 72 h; series mostly up to 12.8 µM
Outline: as §1

[24] = tested on: ATS189; assay: as above; conditions: P. falciparum in erythrocytes, SYBR Green DNA, 72 h; series mostly up to 12.8 µM
Outline: as §1

[25] = tested on: ATS95; assay: as above; conditions: P. falciparum in erythrocytes, SYBR Green DNA, 72 h; series mostly up to 12.8 µM
Outline: as §1

[26] = tested on: C2A; assay: as above; conditions: P. falciparum in erythrocytes, SYBR Green DNA, 72 h; series mostly up to 12.8 µM
Outline: as §1

[27] = tested on: CP185; assay: as above; conditions: P. falciparum in erythrocytes, SYBR Green DNA, 72 h; series mostly up to 12.8 µM
Outline: as §1

[28] = tested on: CP191; assay: as above; conditions: P. falciparum in erythrocytes, SYBR Green DNA, 72 h; series mostly up to 12.8 µM
Outline: as §1

[29] = tested on: CP192; assay: as above; conditions: P. falciparum in erythrocytes, SYBR Green DNA, 72 h; series mostly up to 12.8 µM
Outline: as §1

[30] = tested on: CP194; assay: as above; conditions: P. falciparum in erythrocytes, SYBR Green DNA, 72 h; series mostly up to 12.8 µM
Outline: as §1

[31] = tested on: CP201; assay: as above; conditions: P. falciparum in erythrocytes, SYBR Green DNA, 72 h; series mostly up to 12.8 µM
Outline: as §1

[32] = tested on: CP203; assay: as above; conditions: P. falciparum in erythrocytes, SYBR Green DNA, 72 h; series mostly up to 12.8 µM
Outline: as §1

[33] = tested on: CP211; assay: as above; conditions: P. falciparum in erythrocytes, SYBR Green DNA, 72 h; series mostly up to 12.8 µM
Outline: as §1

[34] = tested on: CP215; assay: as above; conditions: P. falciparum in erythrocytes, SYBR Green DNA, 72 h; series mostly up to 12.8 µM
Outline: as §1

[35] = tested on: CP217; assay: as above; conditions: P. falciparum in erythrocytes, SYBR Green DNA, 72 h; series mostly up to 12.8 µM
Outline: as §1

[36] = tested on: CP237; assay: as above; conditions: P. falciparum in erythrocytes, SYBR Green DNA, 72 h; series mostly up to 12.8 µM
Outline: as §1

[37] = tested on: CP238; assay: as above; conditions: P. falciparum in erythrocytes, SYBR Green DNA, 72 h; series mostly up to 12.8 µM
Outline: as §1

[38] = tested on: CP247; assay: as above; conditions: P. falciparum in erythrocytes, SYBR Green DNA, 72 h; series mostly up to 12.8 µM
Outline: as §1

Chain of Glucocorticoid receptor (Homo sapiens) (P04150 whole entry, looked up, the tested form may be a part): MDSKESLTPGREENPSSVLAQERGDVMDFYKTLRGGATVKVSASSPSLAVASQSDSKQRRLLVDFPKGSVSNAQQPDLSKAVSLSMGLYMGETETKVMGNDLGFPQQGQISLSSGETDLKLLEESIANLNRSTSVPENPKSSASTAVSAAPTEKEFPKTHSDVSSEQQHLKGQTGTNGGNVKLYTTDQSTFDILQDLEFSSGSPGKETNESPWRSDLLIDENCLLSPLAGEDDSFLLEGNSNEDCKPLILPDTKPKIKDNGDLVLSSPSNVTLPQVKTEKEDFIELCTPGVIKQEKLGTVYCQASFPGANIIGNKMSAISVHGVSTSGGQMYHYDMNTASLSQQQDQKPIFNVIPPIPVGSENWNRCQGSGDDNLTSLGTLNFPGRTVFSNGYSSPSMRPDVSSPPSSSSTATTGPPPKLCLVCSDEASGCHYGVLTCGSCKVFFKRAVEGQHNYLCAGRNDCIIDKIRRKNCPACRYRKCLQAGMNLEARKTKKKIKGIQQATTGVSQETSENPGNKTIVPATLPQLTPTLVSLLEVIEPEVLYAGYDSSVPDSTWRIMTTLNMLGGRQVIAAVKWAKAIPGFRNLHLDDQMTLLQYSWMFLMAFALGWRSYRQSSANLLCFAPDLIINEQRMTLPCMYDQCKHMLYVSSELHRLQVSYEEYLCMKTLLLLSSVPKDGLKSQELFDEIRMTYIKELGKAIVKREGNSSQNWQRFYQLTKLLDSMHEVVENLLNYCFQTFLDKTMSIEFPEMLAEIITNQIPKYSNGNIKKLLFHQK
Chain of Lysosomal acid glucosylceramidase (Homo sapiens) (P04062 whole entry, looked up): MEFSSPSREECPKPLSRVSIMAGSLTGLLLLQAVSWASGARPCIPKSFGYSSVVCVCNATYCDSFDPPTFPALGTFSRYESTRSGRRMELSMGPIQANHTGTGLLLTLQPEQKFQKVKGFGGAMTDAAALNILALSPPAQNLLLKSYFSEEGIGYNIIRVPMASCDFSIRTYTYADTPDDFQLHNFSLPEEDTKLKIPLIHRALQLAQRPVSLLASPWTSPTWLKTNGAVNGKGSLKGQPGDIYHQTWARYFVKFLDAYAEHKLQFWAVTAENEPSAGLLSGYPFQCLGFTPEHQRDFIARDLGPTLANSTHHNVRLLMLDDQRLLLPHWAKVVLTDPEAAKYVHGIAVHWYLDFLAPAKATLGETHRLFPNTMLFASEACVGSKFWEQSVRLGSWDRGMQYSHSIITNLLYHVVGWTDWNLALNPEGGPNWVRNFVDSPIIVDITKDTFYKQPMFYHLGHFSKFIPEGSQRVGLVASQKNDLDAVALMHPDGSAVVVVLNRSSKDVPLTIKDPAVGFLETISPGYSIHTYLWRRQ
Chain of ATP-dependent 6-phosphofructokinase (Trypanosoma brucei brucei) (O15648 whole entry, looked up): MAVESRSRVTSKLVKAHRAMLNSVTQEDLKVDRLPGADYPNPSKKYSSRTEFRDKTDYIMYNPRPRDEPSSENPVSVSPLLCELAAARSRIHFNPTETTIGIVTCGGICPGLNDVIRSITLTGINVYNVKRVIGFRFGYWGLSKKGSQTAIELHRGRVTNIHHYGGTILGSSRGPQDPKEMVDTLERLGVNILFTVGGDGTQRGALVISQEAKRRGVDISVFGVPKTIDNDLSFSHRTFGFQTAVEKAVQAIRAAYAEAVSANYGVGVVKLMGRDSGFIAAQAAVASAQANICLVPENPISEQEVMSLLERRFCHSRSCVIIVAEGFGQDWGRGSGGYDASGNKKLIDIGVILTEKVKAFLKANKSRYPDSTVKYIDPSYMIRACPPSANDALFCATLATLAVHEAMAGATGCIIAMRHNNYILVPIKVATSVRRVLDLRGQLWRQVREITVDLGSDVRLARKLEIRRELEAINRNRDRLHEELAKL
Chain of Cytochrome P450 2D6 (Homo sapiens) (P10635 whole entry, looked up): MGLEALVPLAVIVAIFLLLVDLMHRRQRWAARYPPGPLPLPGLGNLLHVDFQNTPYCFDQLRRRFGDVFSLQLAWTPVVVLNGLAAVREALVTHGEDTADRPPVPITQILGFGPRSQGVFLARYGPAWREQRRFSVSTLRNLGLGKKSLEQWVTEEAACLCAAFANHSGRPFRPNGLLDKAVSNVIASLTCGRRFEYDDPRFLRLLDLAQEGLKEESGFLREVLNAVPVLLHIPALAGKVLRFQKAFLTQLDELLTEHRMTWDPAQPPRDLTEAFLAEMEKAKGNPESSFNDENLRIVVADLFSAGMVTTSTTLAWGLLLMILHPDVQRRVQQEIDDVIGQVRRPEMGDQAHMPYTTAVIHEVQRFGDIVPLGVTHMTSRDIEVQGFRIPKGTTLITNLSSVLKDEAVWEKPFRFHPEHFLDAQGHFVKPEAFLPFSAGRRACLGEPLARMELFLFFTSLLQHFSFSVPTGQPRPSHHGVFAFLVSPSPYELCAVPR
Chain of Cytochrome P450 1A2 (Homo sapiens) (P05177 whole entry, looked up): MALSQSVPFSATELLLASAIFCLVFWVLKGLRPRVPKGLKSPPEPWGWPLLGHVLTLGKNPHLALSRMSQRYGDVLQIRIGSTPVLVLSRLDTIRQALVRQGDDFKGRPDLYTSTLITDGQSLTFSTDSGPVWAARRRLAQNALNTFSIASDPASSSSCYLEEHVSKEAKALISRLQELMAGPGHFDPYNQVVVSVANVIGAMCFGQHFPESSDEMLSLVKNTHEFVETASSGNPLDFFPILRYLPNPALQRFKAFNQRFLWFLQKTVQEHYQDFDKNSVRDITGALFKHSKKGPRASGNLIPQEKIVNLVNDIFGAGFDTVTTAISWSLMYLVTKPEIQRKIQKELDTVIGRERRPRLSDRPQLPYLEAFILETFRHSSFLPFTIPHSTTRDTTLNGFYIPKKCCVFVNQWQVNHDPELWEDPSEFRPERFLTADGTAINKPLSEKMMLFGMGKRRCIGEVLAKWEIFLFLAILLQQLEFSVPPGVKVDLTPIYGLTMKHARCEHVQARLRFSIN
Chain of Luciferin 4-monooxygenase (Photinus pyralis) (P08659 whole entry, looked up): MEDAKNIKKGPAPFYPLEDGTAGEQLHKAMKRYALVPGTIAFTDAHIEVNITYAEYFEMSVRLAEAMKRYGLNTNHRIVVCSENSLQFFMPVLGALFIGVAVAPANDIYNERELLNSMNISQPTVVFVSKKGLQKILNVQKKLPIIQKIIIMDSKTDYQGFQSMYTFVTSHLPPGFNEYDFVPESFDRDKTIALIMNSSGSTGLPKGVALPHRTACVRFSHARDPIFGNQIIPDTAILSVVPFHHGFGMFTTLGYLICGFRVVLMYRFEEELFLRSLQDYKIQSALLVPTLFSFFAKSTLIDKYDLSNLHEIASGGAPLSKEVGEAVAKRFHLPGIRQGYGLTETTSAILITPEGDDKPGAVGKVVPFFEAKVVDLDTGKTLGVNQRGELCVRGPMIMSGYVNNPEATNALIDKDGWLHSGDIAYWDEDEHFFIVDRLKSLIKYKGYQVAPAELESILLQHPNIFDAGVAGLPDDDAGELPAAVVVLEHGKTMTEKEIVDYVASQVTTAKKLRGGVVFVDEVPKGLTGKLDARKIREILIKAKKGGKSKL
Chain of 3',5'-cyclic-AMP phosphodiesterase 4B (Homo sapiens) (Q07343 whole entry, looked up): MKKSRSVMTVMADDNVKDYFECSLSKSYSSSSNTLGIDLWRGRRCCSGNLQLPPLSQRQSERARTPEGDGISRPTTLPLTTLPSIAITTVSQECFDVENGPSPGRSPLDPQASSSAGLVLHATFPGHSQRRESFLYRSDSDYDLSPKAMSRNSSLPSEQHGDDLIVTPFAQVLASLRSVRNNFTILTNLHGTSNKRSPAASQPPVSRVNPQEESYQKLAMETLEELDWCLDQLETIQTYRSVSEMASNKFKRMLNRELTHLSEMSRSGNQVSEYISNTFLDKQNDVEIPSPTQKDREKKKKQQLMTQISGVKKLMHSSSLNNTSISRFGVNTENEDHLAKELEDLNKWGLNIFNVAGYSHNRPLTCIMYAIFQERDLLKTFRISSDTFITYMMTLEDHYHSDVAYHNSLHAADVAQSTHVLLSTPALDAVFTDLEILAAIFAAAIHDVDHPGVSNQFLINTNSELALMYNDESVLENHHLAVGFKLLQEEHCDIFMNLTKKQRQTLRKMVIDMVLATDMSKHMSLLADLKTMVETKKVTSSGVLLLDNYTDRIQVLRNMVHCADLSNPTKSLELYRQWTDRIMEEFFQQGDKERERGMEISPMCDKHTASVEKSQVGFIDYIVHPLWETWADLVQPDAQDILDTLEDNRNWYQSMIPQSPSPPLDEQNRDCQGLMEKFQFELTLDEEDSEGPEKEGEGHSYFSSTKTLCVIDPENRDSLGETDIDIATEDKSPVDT
Chain of Glutathione peroxidase 1 (Homo sapiens) (P07203 whole entry, looked up): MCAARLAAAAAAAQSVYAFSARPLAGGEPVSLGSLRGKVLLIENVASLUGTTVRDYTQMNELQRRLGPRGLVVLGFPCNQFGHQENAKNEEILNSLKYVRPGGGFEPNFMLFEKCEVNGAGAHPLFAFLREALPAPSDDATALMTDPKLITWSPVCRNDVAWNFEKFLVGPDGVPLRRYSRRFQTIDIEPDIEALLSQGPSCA
Chain of Phospholipid hydroperoxide glutathione peroxidase GPX4 (Homo sapiens) (P36969 whole entry, looked up): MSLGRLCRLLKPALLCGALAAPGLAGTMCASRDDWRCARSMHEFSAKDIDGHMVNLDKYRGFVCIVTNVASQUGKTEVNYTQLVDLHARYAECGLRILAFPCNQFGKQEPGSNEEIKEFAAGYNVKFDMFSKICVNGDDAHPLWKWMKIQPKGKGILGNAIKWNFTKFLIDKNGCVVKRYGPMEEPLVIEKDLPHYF
Chain of Cytochrome P450 2C9 (Homo sapiens) (P11712 whole entry, looked up): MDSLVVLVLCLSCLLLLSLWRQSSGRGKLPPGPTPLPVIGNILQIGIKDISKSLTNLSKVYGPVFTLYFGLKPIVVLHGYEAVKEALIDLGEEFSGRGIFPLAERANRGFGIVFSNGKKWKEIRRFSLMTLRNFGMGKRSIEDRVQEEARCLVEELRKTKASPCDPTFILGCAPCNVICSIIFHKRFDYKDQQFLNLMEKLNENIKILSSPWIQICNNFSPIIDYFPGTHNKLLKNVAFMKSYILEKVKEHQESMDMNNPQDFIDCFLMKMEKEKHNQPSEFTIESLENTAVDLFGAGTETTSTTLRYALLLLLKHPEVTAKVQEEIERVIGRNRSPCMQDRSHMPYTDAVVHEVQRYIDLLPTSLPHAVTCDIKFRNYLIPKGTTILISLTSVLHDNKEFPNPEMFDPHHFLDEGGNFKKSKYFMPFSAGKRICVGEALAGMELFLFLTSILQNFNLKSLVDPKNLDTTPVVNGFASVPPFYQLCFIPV

O=C(O)[C@@H]1CCCN1
inactive: Potency [1] > 11.4 µM | outcome [2] | Potency [3] | activity change, negative = inhibition [4] -2.98% [at 7.69 µM] | outcome [5] | Potency [6] > 46 µM | Potency [7] > 9.22 µM | Potency [8] | outcome [9] | outcome [10] | Potency [11] | Potency [12] | outcome [13] | Potency [14] | Potency [15] | Potency [16] | Potency [17] | Potency [18] | activity, negative = inhibition ([19]; parasite line A) 3.04% | activity, negative = inhibition ([19]; parasite line B) -1.27% | Potency [20] | Potency [21] | Potency [22] | Potency [23] | Potency [24] | Potency [25] | Potency [26] | Potency [27] | Potency [28] | Potency [29] | Potency [30] | Potency [31] | Potency [32] | Potency [33] | Potency [34] | Potency [35] | Potency [36] | Potency [37] | Potency [38]
